According to PubChem BioAssay AID1159580 (chemical genetic matrix, 2015):
Several values for one entry are separate records, joined by “and”; a condition that tells them apart may be missing. Identical values can stand only once. The whole screen tested about 5,500 compounds, of which about 2,000 (36%) were called active. Inconclusive results (about 18%) are left out. Rule as the data show it: active = normalized growth mostly below about 0.91 (no sharp cut-off); inconclusive = no clear call, values can overlap the other calls; inactive = mostly above about 0.92. The list shows a part of the results.

Experiment: chemical genetic growth profiling, strain panel (AID 1159580);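 also: tested at 20 µM; growth read once vehicle control cultures reached saturation at 30 °C; 1 = growth at the plate median or of vehicle wells; lower values mean less growth of the strain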
Settings: S. cerevisiae deletion strains, growth OD

Measured: normalized growth

COC1=CC(C)[C@@H]2C[C@H]3OC(=O)C[C@H]4C(C)=C(OC)C(=O)C([C@@]34C)[C@@]2(C)C1=O (some centres undefined)
inactive: locus YAL021C, strain ccr4, stronger effect = lower value 0.997 | locus YAL026C, strain drs2, stronger effect = lower value 0.979 | locus YAL030W, strain snc1, stronger effect = lower value 0.988 | locus YBL061C, strain skt5, stronger effect = lower value 0.987 | locus YBR009C, strain hhf1, stronger effect = lower value 0.962 | locus YBR021W, strain FUR4, stronger effect = lower value 0.994 | locus YBR023C, strain chs3, stronger effect = lower value 0.978 | locus YBR171W, strain sec66, stronger effect = lower value 0.977 | locus YBR229C, strain ROT2, stronger effect = lower value 1.01 | locus YBR231C, strain swc5, stronger effect = lower value 0.988 | locus YBR279W, strain paf1, stronger effect = lower value 0.985 | locus YCL011C, strain gbp2, stronger effect = lower value 0.977 | locus YCL016C, strain dcc1, stronger effect = lower value 0.981 | locus YCL029C, strain bik1, stronger effect = lower value 1.02 | locus YCL061C, strain MRC1, stronger effect = lower value 0.99 | locus YCL069W, strain vba3, stronger effect = lower value 0.981 | locus YCR088W, strain abp1, stronger effect = lower value 0.978 | locus YDL005C, strain med2, stronger effect = lower value 0.975 | locus YDL035C, strain GPR1, stronger effect = lower value 1.01 | locus YDL040C, strain nat1, stronger effect = lower value 0.981 | locus YDL074C, strain BRE1, stronger effect = lower value 1.03 | locus YDL101C, strain DUN1, stronger effect = lower value 1.01 | locus YDL185W, strain tfp1, stronger effect = lower value 1.02 | locus YDL192W, strain arf1, stronger effect = lower value 1.02 | locus YDR001C, strain nth1, stronger effect = lower value 0.976 | locus YDR069C, strain doa4, stronger effect = lower value 0.984 | locus YDR101C, strain arx1, stronger effect = lower value 1.02 | locus YDR137W, strain rgp1, stronger effect = lower value 1 | locus YDR159W, strain sac3, stronger effect = lower value 0.988 | locus YDR162C, strain NBP2, stronger effect = lower value 1.03 | locus YDR195W, strain ref2 0.966 | locus YDR297W, strain sur2, stronger effect = lower value 0.978 | locus YDR318W, strain mcm21, stronger effect = lower value 1 | locus YDR334W, strain swr1, stronger effect = lower value 0.971 | locus YDR335W, strain msn5, stronger effect = lower value 0.986 | locus YDR388W, stronger effect = lower value 1 | locus YDR392W, strain spt3, stronger effect = lower value 0.88 | locus YDR502C, strain sam2, stronger effect = lower value 1.01 | locus YEL003W, strain gim4, stronger effect = lower value 0.975 | locus YEL037C, strain rad23, stronger effect = lower value 0.972 | locus YEL061C, strain CIN8 (second series), stronger effect = lower value 0.965 | locus YEL061C, strain CIN8, stronger effect = lower value 1.01 | locus YER015W, strain faa2, stronger effect = lower value 0.983 | locus YER016W, strain bim1, stronger effect = lower value 0.973 | locus YER110C, stronger effect = lower value 1.01 | locus YER111C, strain swi4, stronger effect = lower value 0.972 | locus YER155C, strain BEM2 (second series), stronger effect = lower value 0.978 | locus YER155C, strain BEM2, stronger effect = lower value 1 | locus YER167W, strain BCK2, stronger effect = lower value 1.01 | locus YFR010W, strain ubp6, stronger effect = lower value 0.98 | locus YGL078C, strain dbp3, stronger effect = lower value 1.02 | locus YGL086W, strain mad1, stronger effect = lower value 1.02 | locus YGL167C, strain pmr1, stronger effect = lower value 0.968 | locus YGL173C, strain kem1, stronger effect = lower value 0.973 | locus YGL227W, strain vid30, stronger effect = lower value 0.968 | locus YGL240W, strain doc1, stronger effect = lower value 0.972 | locus YGL248W, strain PDE1, stronger effect = lower value 1.03 | locus YGL253W, strain hxk2, stronger effect = lower value 0.983 | locus YGR078C, strain PAC10, stronger effect = lower value 1.04 | locus YGR135W, strain pre9, stronger effect = lower value 1.02 | locus YGR229C, strain SMI1, stronger effect = lower value 1.03 | locus YGR252W, strain gcn5, stronger effect = lower value 1.04 | locus YHR013C, strain ard1, stronger effect = lower value 0.926 | locus YHR027C, strain rpn1, stronger effect = lower value 0.989 | locus YHR030C, strain SLT2, stronger effect = lower value 1.01 and 1.04 | locus YHR079C, strain IRE1 (second series), stronger effect = lower value 1.01 | locus YHR079C, strain IRE1, stronger effect = lower value 1.01 | locus YHR094C, strain hxt1, stronger effect = lower value 1.03 | locus YHR129C, strain ARP1, stronger effect = lower value 1.01 | locus YHR142W, strain chs7, stronger effect = lower value 0.981 | locus YHR200W, strain rpn10, stronger effect = lower value 1.01 | locus YIL066C, strain RNR3, stronger effect = lower value 1.02 | locus YIL073C, strain SPO22, stronger effect = lower value 1.06 | locus YIL125W, strain kgd1, stronger effect = lower value 1.01 | locus YIR030C, strain dcg1, stronger effect = lower value 1.02 | locus YJL092W, strain hpr5, stronger effect = lower value 0.975 | locus YJL095W, strain BCK1 (second series), stronger effect = lower value 0.98 | locus YJL095W, strain BCK1, stronger effect = lower value 1.05 and 1.02 | locus YJL115W, strain asf1, stronger effect = lower value 0.978 | locus YJL129C, strain trk1, stronger effect = lower value 0.971 | locus YJL134W, strain LCB3, stronger effect = lower value 1.01 | locus YJL154C, strain vps35, stronger effect = lower value 0.975 | locus YJL164C, strain tpk1, stronger effect = lower value 0.989 | locus YJL166W, strain qcr8, stronger effect = lower value 0.987 | locus YJL168C, strain set2, stronger effect = lower value 1.01 | locus YJL187C, strain SWE1 (second series), stronger effect = lower value 1.03 | locus YJL187C, strain SWE1, stronger effect = lower value 0.993 | locus YJR043C, strain POL32, stronger effect = lower value 1 | locus YJR066W, strain TOR1, stronger effect = lower value 0.993
